Test results reported in PubChem BioAssay (NCATS).
Several values for one entry are separate records, joined by “and”; a condition that tells them apart may be missing. Equal values may be shown once. Results filed as inconclusive are left out. Activity calls are given as the source filed them. Unless noted, calls follow the shape of the dose curve; as a rule, active = well fitted curve in the direction sought with a large enough effect; inconclusive = small, poorly fitted or top-dose-only effect, or another doubt; inactive = no such curve, though single readings can be large; an effect the other way counts as inactive or inconclusive.

Assays:
[1] = system: Zika virus NS2B-NS3 protease; experiment: Primary screen GU AMC qHTS for Zika virus inhibitors (AID 1347154);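 also: 0% = no-inhibitor control and -100% = no-enzyme control; nearly all actives have a fitted effect of over 70% in size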
Method in brief: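 Unlinked Zika NS2B hydrophilic domain/NS3 protease domain noncovalent complex (25 nM final) in 10 mM Tris-HCl pH 8.0, 0.01% Tween 20, with AMC peptide substrate. Fluorescence (ex 340, em 450 nm) change over 15 min, room temperature; percent inhibition fitted to 4-parameter Hill equation.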

[2] = Counterscreen qHTS for small molecule stabilizers of the endoplasmic reticulum resident proteome: GLuc-NoTag assay (AID 1508627);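 also: 0% = thapsigargin alone and -100% = DMSO vehicle control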
Method in brief: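 Secreted GLuc lacking the SERCaMP modification is measured in SH-SY5Y cells exposed to compound for 19 h and then to thapsigargin (100 nM, 4 h) to deplete ER calcium; hits retested at 11 concentrations, up to 76.6 uM.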

[3] = Cell Viability qHTS for small molecule stabilizers of the endoplasmic reticulum resident proteome (AID 1508629); details: cell viability counter-screen, 100 nM thapsigargin for final 4 h;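 also: human SH-SY5Y neuroblastoma cells carrying the GLuc-SERCaMP reporter; compound exposure about 46 h in total before the viability read; % is scaled to controls: 0 for no effect and ±100 for the full control effect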
[4] = Confirmatory qHTS for small molecule stabilizers of the endoplasmic reticulum resident proteome: Secreted ER Calcium Modulated Protein (SERCaMP) assay (AID 1508628); also: nearly all actives have a fitted effect of over 40% in size; also: potency is read from the fitted curve at half-maximal effect
Method in brief: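 GLuc-SERCaMP-expressing SH-SY5Y cells, pretreated 16 h with compound, are challenged with thapsigargin to empty ER calcium stores; after 4 h, coelenterazine is added directly to the medium and luminescence is imaged.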

[5] = target: Cytochrome P450 3A4 (Homo sapiens) (UniProt P08684); experiment: qHTS Assay for Inhibitors and Substrates of Cytochrome P450 3A4 (AID 884); also: potency is read from the fitted curve at half-maximal effect; nearly all actives have a fitted effect of over 50% in size
Cytochrome P450 3A4 (Homo sapiens), sequence (P08684 whole entry, looked up): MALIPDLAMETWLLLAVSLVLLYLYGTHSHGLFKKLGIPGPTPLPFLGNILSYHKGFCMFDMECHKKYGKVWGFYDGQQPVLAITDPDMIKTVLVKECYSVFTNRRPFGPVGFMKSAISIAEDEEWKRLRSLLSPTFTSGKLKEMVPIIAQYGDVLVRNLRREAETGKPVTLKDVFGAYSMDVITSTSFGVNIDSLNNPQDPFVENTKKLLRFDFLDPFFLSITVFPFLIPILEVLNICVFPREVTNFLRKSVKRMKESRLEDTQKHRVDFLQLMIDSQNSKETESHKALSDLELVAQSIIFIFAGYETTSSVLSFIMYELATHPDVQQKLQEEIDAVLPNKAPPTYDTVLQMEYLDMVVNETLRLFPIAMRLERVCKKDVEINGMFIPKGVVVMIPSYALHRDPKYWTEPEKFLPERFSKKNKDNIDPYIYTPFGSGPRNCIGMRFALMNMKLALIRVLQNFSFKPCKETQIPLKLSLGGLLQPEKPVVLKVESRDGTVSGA
Method in brief: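 Luminescent readout of luciferin produced by CYP3A4 (20 nM) dealkylation of Luciferin-PPXE, 25 uM (its KM). NADPH-driven reaction ran 60 min at RT after 10 min compound preincubation; data scaled to 57 uM ketoconazole as 100% inhibition.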

[6] = target: Cytochrome P450 3A4 (Homo sapiens) (UniProt P08684); experiment: qHTS Assay for Activators of Cytochrome P450 3A4 (AID 885); also: nearly all actives have a fitted effect of over 65% in size
Method in brief: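 Luminescent readout of luciferin formed from 25 uM Luciferin-PPXE (KM level) by 20 nM CYP3A4 in 200 mM KPO4, with 60 min NADPH-driven reaction at room temperature after 10 min compound exposure. Ketoconazole (57 uM) defined 100% inhibition.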

[7] = Primary qHTS for small molecule stabilizers of the endoplasmic reticulum resident proteome: Secreted ER Calcium Modulated Protein (SERCaMP) assay (AID 1508630); also: % is scaled to controls: 0 for no effect and ±100 for the full control effect
Method in brief: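 The SH-SY5Y reporter protocol was run at 3 concentrations up to 38.3 uM (primary) or 11 concentrations (follow-up): 16 h compound, 100 nM thapsigargin for 4 h, then extracellular luciferase luminescence.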

[8] = target: Cytochrome P450 1A2 (Homo sapiens) (UniProt P05177); experiment: p450-cyp1a2 (AID 410; calls by dose curve; also: potency is read from the fitted curve at half-maximal effect)
Cytochrome P450 1A2 (Homo sapiens), sequence (P05177 whole entry, looked up): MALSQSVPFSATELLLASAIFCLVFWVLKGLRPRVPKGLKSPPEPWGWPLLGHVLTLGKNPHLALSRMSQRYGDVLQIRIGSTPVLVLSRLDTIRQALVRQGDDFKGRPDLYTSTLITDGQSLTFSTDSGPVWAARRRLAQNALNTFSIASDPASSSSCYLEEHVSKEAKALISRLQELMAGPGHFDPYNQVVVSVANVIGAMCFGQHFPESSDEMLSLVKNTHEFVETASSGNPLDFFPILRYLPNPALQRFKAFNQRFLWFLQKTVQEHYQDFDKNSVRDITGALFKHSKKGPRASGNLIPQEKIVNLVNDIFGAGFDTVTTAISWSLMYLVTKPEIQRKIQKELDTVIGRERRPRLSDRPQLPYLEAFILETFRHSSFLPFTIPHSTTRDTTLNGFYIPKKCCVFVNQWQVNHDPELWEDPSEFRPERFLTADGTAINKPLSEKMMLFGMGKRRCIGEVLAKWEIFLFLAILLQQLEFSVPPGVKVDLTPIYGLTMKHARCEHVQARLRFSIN
Method in brief: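 20nM CYP1A2, 100uM Luciferin-ME (=Km), 100mM KPO4; cpd 10 min RT; +NADPH regen, 60 min RT; stop/detect 20 min; luminescence. Normalized to furafylline 57 uM = full inhibition.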

[9] = target: Glucocorticoid receptor (Homo sapiens) (UniProt P04150); experiment: GR-GFP Redistribution (AID 450;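 active = compounds whose dose series gives a full or clear partial fitted curve of increased nuclear translocation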; also: potency is read from the fitted curve at half-maximal effect); details: U2OS GR-GFP nuclear translocation, laser cytometry, 2 h
Glucocorticoid receptor (Homo sapiens), sequence (P04150 whole entry, looked up, the tested form may be a part): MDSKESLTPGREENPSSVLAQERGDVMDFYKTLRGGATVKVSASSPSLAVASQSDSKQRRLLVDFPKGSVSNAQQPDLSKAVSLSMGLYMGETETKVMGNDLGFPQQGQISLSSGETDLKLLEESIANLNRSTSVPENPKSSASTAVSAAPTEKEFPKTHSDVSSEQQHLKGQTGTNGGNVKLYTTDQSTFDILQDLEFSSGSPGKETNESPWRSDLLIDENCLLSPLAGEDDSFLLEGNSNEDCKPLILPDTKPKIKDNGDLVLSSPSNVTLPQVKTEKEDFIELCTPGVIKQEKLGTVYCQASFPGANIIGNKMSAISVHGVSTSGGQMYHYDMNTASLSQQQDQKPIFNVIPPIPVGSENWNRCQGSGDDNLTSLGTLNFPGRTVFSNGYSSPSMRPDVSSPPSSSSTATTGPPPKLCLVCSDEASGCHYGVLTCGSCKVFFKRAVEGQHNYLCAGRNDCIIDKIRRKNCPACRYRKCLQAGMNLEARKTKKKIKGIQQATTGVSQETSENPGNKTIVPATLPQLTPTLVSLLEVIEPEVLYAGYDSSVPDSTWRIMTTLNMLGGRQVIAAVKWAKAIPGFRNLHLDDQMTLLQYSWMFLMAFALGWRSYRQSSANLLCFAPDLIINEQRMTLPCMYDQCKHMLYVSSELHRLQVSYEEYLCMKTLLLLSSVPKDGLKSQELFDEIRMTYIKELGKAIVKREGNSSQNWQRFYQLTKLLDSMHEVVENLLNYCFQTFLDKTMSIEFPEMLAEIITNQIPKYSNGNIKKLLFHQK

[10] = target: Glucocorticoid receptor (Homo sapiens) (UniProt P04150); experiment: GR-EFC Redistribution (AID 451; calls by dose curve; also: potency is read from the fitted curve at half-maximal effect); details: CHO-K1 GR-EFC translocation, beta-gal luminescence, 2 h
Method in brief: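 CHO-K1 cells stably expressing nuclear-localized β-gal enzyme acceptor and GR fused C-terminally to the enzyme donor fragment; ligand-driven nuclear translocation restores β-gal by complementation. Compounds titrated up to 46 uM final, 2 h at 37 °C; luminescence read.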

[11] = target: Mitogen-activated protein kinase 10 (Mus musculus) (UniProt Q61831); experiment: JNK3 AlphaScreen Assay (AID 530; active = well fitted curve in either direction with a large enough effect, not every such curve was filed as active;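 also: kinase came from lysate of stimulated human HepG2 cells; signal reports phosphorylation of biotinylated GST-cJun 1-79 at Ser73 with 10 µM ATP; % is scaled to controls: 0 for no effect and ±100 for the full control effect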)
Method in brief: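 Biotinylated GST-cJun(1-79) served as substrate for JNK3 in HepG2 lysates stimulated with IL-1beta and TNF-alpha. ATP was 10 uM final, pH 7.6. Ser73 phosphorylation was quantified by AlphaScreen (680 nm excitation).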

[12] = target: Cytochrome P450 2C9 (Homo sapiens) (UniProt P11712); experiment: qHTS Assay for Inhibitors and Substrates of Cytochrome P450 2C9 (AID 883); also: potency is read from the fitted curve at half-maximal effect; nearly all actives have a fitted effect of over 60% in size
Method in brief: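 Human CYP2C9 (10nM) hydroxylated Luciferin-H (100uM, at its KM) to luciferin in 25mM KPO4. Compound was preincubated 10 min at 37C, then NADPH regeneration started a 60 min reaction at 37C. Luminescence was read after detection reagent, normalized to 57uM sulphaphenazole.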

[13] = target: Cytochrome P450 2C19 (Homo sapiens) (UniProt P33261); experiment: qHTS Assay for Inhibitors and Substrates of Cytochrome P450 2C19 (AID 899); also: potency is read from the fitted curve at half-maximal effect; nearly all actives have a fitted effect of over 60% in size
Method in brief: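 Human CYP2C19 (5nM) with Luciferin-H EGE at 10uM (its KM) in 50mM KPO4 was preincubated with compound for 10 min at 37C. NADPH regeneration started a 60 min 37C reaction. Luciferin was read by luminescence, normalized to 57uM ketoconazole.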

[14] = target: Ubiquitin carboxyl-terminal hydrolase 1 (Homo sapiens) (UniProt O94782); experiment: Inhibitors of USP1/UAF1: Pilot qHTS (AID 504865);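 also: rhodamine fluorescence freed from ubiquitin-rhodamine substrate followed over time; top concentration of the series differs between compounds; % is scaled to controls: 0 for no effect and ±100 for the full control effect; nearly all actives have a fitted effect of over 35% in size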
Ubiquitin carboxyl-terminal hydrolase 1 (Homo sapiens), sequence (O94782 whole entry, looked up): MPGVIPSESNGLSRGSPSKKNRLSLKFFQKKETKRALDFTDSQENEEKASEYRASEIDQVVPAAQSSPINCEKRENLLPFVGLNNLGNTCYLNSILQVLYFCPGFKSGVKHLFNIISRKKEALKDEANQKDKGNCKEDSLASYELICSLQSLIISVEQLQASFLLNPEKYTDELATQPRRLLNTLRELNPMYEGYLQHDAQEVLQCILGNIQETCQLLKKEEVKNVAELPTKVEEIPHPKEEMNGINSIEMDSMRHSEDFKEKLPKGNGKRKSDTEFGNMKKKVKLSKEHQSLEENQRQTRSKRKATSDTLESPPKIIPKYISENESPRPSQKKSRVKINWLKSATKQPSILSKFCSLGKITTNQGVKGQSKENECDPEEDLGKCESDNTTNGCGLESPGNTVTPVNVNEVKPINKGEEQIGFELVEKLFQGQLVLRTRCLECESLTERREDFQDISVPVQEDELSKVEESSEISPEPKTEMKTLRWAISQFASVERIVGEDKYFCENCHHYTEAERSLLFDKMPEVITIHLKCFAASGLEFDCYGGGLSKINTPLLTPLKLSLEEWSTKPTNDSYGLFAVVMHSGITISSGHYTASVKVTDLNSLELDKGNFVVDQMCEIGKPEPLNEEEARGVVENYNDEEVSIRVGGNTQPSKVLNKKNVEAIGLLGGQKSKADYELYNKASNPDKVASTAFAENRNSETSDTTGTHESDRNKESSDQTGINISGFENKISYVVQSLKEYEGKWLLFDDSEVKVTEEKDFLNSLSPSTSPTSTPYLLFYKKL
Method in brief: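 1nM USP1/UAF1 + cpd, 15 min RT; start w/ Ub-Rho 150nM final; kinetic FL 480/540 nm, 6 reads q60 s. Buffer 50mM HEPES pH 7.8, 0.5mM EDTA, 1mM TCEP, 0.01% Tween-20, 0.1 mg/ml BSA.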

[15] = target: DNA dC->dU-editing enzyme APOBEC-3G (Homo sapiens) (UniProt Q9HC16); experiment: qHTS for inhibitors of Vif-A3G interactions: Validation (AID 588379); also: 0% is about no effect
DNA dC->dU-editing enzyme APOBEC-3G (Homo sapiens), sequence (Q9HC16 whole entry, looked up): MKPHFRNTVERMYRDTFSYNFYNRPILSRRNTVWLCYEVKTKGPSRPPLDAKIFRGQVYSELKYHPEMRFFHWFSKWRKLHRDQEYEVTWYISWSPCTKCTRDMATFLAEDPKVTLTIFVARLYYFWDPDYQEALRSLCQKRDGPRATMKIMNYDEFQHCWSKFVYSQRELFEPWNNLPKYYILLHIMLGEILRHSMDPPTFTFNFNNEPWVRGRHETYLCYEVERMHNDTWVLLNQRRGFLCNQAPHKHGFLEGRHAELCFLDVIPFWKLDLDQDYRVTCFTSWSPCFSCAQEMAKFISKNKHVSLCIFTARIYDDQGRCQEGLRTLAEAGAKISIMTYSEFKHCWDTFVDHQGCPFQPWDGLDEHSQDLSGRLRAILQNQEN
Method in brief: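 Yellow fluorescence (Ex 488, Em 500-530) of Vif-coexpressing HeLa A3G-eYFP cells, scanned by Acumen cytometer, reports blocked A3G degradation. Cells plated at 700/well overnight at 37 deg C before compound addition, then a further overnight compound incubation at 37 deg C.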

[16] = target: Lysosomal acid glucosylceramidase (Homo sapiens) (UniProt P04062); experiment: Glucocerebrosidase-p2 (AID 348; in the data active = potency below about 10 µM; also: potency is read from the fitted curve at half-maximal effect); details: purified GBA, blue fluorogenic substrate, 40 min
Method in brief: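 Normal human glucocerebrosidase (0.2 nM) with blue fluorogenic substrate (80 uM final) in citrate/phosphate pH 5.9 with 10mM sodium taurocholate, 0.01% tween-20; 40 min RT, NaOH/glycine stop; fluorescence Ex 365/Em 440; AC50 from a titration from 0.6 nM upwards.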

[17] = AP1 Signaling Pathway (AID 357; active = well fitted curve in either direction with a large enough effect, not every such curve was filed as active;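 also: ME-180 reporter cells stimulated with EGF at its EC50 level; % is scaled to controls: 0 for no effect and ±100 for the full control effect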); details: ME-180 AP-1-bla reporter, EGF-induced, beta-lactamase ratio, 5 h
Method in brief: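 Cells are seeded overnight, exposed to compound titrations and an EC50 level of EGF for 5 hours at 37 °C, then loaded with CCF4 dye for 2.5 hours. Beta-lactamase activity under the AP-1 element is read as a blue/green ratio.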

[18] = Stat Signaling Pathway (AID 446; active = well fitted curve in either direction with a large enough effect, not every such curve was filed as active); details: ME-180 (cervical carcinoma) SIE beta-lactamase reporter, IL-6 stimulated, 5 h
Method in brief: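 FRET read-out (405 nm excitation, 460/530 nm emission) of a beta-lactamase reporter under a STAT-inducible element in ME-180 cervical carcinoma cells. Cells with compound receive 40 pM IL-6 for 5 h. Values are normalised to AC90 stimulation and AC90 JAK-inhibitor controls.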

[19] = target: 3',5'-cyclic-AMP phosphodiesterase 4B (Homo sapiens) (UniProt Q07343); experiment: qHTS Assay for Inhibitors of PDE-IV (AID 607; active = well fitted activation curve with a large enough effect in the main read-out, with a control signal flat, not every such curve was filed as active; also: % of control where 0% means no effect)
3',5'-cyclic-AMP phosphodiesterase 4B (Homo sapiens), sequence (Q07343 whole entry, looked up): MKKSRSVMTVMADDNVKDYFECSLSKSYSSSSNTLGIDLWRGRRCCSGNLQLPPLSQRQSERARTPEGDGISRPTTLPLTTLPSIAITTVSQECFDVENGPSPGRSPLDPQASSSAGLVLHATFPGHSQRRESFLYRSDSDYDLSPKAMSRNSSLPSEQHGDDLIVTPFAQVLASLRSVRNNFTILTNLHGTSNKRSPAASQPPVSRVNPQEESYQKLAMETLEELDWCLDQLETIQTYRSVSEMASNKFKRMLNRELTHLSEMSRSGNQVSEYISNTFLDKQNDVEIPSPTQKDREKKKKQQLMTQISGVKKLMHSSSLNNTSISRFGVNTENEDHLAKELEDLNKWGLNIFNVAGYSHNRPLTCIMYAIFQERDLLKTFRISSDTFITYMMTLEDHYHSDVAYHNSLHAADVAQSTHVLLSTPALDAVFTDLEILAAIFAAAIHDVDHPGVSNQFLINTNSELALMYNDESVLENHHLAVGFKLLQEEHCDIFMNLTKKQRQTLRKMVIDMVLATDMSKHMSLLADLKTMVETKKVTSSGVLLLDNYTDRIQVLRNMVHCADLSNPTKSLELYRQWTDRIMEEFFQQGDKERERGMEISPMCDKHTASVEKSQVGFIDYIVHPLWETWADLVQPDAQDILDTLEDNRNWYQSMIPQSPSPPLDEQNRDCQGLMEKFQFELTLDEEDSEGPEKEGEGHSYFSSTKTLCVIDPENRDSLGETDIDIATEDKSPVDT
Method in brief: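 Cell-based read-out of cAMP via a modified cyclic nucleotide-gated channel and membrane potential dye (535/590 nm) in HEK293 cells expressing PDE4 endogenously. Compounds tested up to 22.9 uM final; 100 uM RO 20-1724 reference.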

[20] = target: Guanine nucleotide-binding protein G(i) subunit alpha-1 (Homo sapiens) (UniProt P63096); experiment: qHTS Assay for Inhibitors of RGS12 GoLoco Motif Activity (Green Fluorophore) (AID 879);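 also: 0% = labeled peptide with Gαi1 and full inhibition = labeled peptide alone without protein; negative values mean loss of peptide binding seen as reduced polarization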
Guanine nucleotide-binding protein G(i) subunit alpha-1 (Homo sapiens), sequence (P63096 whole entry, looked up): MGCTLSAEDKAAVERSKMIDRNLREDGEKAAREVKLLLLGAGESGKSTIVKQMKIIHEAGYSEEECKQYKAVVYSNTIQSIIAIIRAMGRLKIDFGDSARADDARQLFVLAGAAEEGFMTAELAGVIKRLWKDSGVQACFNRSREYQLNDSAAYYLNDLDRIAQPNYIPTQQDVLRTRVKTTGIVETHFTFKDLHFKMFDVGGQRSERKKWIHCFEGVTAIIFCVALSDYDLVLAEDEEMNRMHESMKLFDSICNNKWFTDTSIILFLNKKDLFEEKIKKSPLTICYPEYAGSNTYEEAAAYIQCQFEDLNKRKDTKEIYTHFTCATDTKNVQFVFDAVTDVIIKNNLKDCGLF
Method in brief: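 A drop in FITC polarization marked displacement of the FITC-tagged RGS12 GoLoco peptide (10 nM) from Gαi1 (50 nM). Compounds were incubated 10 min at room temperature in Tris pH 7.5 buffer containing 150 mM NaCl, 0.1 mM GDP and 0.05% NP40; unlabeled peptide titration served as control.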

[21] = qHTS Assay for Identification of Small Molecule Agonists for Thrombopoietin (TPO) Signaling Pathway (AID 917); also: % is scaled to controls: 0 for no effect and ±100 for the full control effect
Method in brief: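 Ba/F3 (mouse) + hTPO receptor + GpIIb-promoter luciferase; IL-3 withdrawn overnight; compound + 26 pM TPO (EC50), 24 hrs, 37 C, 5% CO2; Steadylite luminescence, 10 min RT.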

[22] = target: Pyruvate kinase (Leishmania mexicana) (UniProt Q27686); experiment: qHTS Validation Assay for Inhibitors of Leishmania Mexicana Pyruvate Kinase (AID 945);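 also: 0% = DMSO only neutral control wells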
Pyruvate kinase (Leishmania mexicana), sequence (Q27686 2-499 E452W): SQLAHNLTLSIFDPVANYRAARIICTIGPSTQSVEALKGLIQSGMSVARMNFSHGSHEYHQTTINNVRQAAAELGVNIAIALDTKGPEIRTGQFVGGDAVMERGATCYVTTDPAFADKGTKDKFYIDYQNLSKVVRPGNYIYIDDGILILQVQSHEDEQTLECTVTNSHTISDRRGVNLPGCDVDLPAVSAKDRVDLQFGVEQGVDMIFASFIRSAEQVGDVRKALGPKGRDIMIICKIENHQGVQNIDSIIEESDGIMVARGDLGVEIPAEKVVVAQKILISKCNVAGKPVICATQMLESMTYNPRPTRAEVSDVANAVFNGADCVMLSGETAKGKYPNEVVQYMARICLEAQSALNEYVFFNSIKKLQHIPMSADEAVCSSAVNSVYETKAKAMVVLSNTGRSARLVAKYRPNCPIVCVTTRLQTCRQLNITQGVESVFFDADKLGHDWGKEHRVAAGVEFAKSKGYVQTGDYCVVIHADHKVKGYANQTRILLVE
Method in brief: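 LmPYK E451W 0.2 nM; 0.5 mM PEP, 0.1 mM ADP, 7 mM MgCl2, 50 mM KCl, imidazole pH 7.2, 0.01% Tween 20, 0.05% BSA; 1 h RT; PKLight luminescence; DMSO-normalized.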

[23] = target: Alpha-galactosidase A (Homo sapiens) (UniProt P06280); experiment: Counterscreen for Glucocerebrosidase Inhibitors: qHTS Assay for Human alpha-Galactosidase at pH 4.5 (AID 992); also: 0% is about no effect
Alpha-galactosidase A (Homo sapiens), sequence (P06280 whole entry, looked up): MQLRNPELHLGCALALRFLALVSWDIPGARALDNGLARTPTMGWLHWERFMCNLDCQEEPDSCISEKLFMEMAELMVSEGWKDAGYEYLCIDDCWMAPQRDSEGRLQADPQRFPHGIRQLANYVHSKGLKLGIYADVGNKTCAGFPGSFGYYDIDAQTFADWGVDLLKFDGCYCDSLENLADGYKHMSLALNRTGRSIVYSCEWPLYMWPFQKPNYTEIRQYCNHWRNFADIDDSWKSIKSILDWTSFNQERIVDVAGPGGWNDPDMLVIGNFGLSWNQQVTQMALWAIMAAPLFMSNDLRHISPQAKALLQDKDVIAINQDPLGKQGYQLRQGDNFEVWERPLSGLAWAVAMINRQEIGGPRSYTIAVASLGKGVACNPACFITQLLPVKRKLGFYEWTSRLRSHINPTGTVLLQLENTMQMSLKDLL
Method in brief: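 Fluorogenic 1536-well qHTS at pH 4.5 (citrate, Tween-20): 2 nM enzyme, 80 uM 4-MU-alpha-galactoside, 20 min room temperature, NaOH/glycine stop. Titration 0.7 nM to 77 uM, data normalized to no-enzyme and full-activity controls, Hill-fitted AC50.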

[24] = target: alpha-glucosidase (Oryza sativa, rice) (UniProt Q653V4); experiment: Counterscreen for Glucocerebrosidase Inhibitors: qHTS Assay for Rice alpha-Glucosidase at pH 5.0 (AID 997);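 also: 0% = full activity with enzyme and -100% = basal without enzyme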
Method in brief: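 Endpoint fluorogenic assay at pH 5.0: compounds (0.7 nM to 77 uM) titrated against 4 nM rice enzyme and 400 uM 4-MU-alpha-glucoside for 20 min at room temperature; NaOH/glycine stop, read ex 365/em 440 nm, Hill-fitted AC50.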

[25] = qHTS Assay for Lipid Storage Modulators (AID 1519; calls by dose curve); details: Drosophila S3 cells, BODIPY lipid droplet/cell ratio, laser cytometry, cells loaded with oleic acid
Method in brief: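 Cells seeded at 5,000 per well were treated with compounds over a concentration series and loaded with oleic acid (400 uM, as added). Lipid droplet fluorescence (488 nm excitation, 500-530 nm channel) was read by laser-scanning cytometry and normalized to 20 uM Triacsin C.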

N=C(N)SCCN=C(N)N
inactive: Potency [1] | Potency [2] | max response [3] -2.13%

Cc1cc(C)c(N(Cc2ccccc2)S(=O)(=O)c2ccc(OCCNC(=O)c3cc4ccccc4o3)cc2)c(C(=O)NO)c1
inactive: Potency [1] | Potency [4]

CCOC(=O)NC[C@H](Cc1ccc(OCCc2nc(-c3ccccc3)oc2C)cc1)N/C(C)=C\C(=O)c1ccc(C(F)(F)F)cc1
inactive: Potency [6] | Potency [1] | Potency [2]
active: Potency [5] 0.794 µM | Potency [4] 31.6 µM

NC(=O)N/N=C/c1ccc(Oc2ccc(F)cc2)cc1
inactive: Potency [1] | Potency [7]

COc1cc(N)c(Cl)cc1C(=O)N[C@H]1CCN(CCCOc2ccc(F)cc2)C[C@@H]1OC
active: Potency [8] 25.1 µM | Potency [12] 1 µM | Potency [13] 0.794 µM
inactive: Potency [9] > 46 µM | Potency [10] > 46 µM | Potency [11] | Potency [14] | Potency [15] | Potency [1] | Potency [2]

CN(C)C/C=C(\c1ccc(Br)cc1)c1cccnc1
active: Potency [4] 44.7 µM
-11.6%: max response ([25]; measured here: lipid channel max response)
-7.55%: max response ([25]; measured here: cell count channel max response)
inactive: Potency [16] > 11.4 µM | activity change, negative = inhibition ([17]; at 7.69 µM (top of the series)) 5.82% | activity change, negative = inhibition ([17]; at 17.2 µM (top of the series)) 4.78% | activity change, negative = inhibition ([17]; at 38 µM (top of the series)) 14.9% | activity, negative = inhibition ([18]; at 7.69 µM (top of the series)) 3.29% | activity, negative = inhibition ([18]; at 17.2 µM (top of the series)) 7.82% | activity, negative = inhibition ([18]; at 38 µM (top of the series)) -15.8% | Potency [9] > 46 µM and > 20.6 µM | Potency [10] > 46 µM and > 20.6 µM and > 9.22 µM | Potency [11] | Potency [19] | outcome [20] | Potency [21] | Potency [22] | outcome [23] | outcome [24] | activity change, negative = inhibition ([25]; at 25.7 µM (top of the series)) -2.94% | Potency [14] | Potency [15] | Potency [1]
